Results filed as inconclusive are left out. Calls of active or inactive are those of the source. Calls follow the shape of the dose curve; as a rule, active = well fitted activation curve with a large enough effect; inconclusive = small, poorly fitted or top-dose-only effect; inactive = no such curve, though single readings can be large or run the other way.
molecular target: Cellular tumor antigen p53 (Homo sapiens) (UniProt P04637); assay: Confirmatory qHTS for small molecule compounds that upregulate eGFP-tagged delta133p53alpha (in C-terminal) cells.; settings: delta133p53alpha-eGFP (C-terminal) reporter cells, GFP fluorescence upregulation; series mostly up to 57.5 µM; activation (upregulation): at the top concentration
Text: Assay Development and Screening Technology
National Center for Advancing Translational Sciences (NCATS),
National Institute of Health (NIH), Rockville, Maryland
Cellular senescence (CS) is one of the hallmarks of aging and age-related diseases. Senescent cells are characterized by an irreversible growth arrest, an increase in senescence-associated beta-galactosidase (SA-beta-gal) activity and p16INK4a expression, an activation of the DNA damage response pathways, and the emergence of a senescence-associated secretory phenotype (SASP).
Delta133p53alpha, a human/primate-specific p53 protein isoform, delays or inhibits the induction of CS and SASP in various types of human cells, including progeria-derived fibroblasts, primary normal astrocytes, and CD8+ T lymphocytes. Induction of delta133p53alpha with small molecule compounds may provide therapeutic opportunities for inhibition of senescence/SASP-associated pathologies in progeria syndromes, astrocyte-mediated neuroprotection in neurodegenerative diseases, and possibly prevention and treatment of a wider range of senescence- and aging-associated diseases.
Here we report the development and validation of a cell-based quantitative high throughput screening (qHTS) assay in 1,536-well format. This qHTS assay uses the NCI-H358 cell line with doxycycline-inducible expression of enhanced green fluorescent protein (eGFP)-tagged delta133p53alpha, which allows efficient and highly quantitative measurement of the protein levels.
PROTOCOL TABLE (as described by Inglese J, Shamu CE and Guy RK. 2007)
SEQUENCE No. (e.g., 1, 2, 3, etc.); […] (e.g., Cells, Incubation, Reagent, etc.); VALUE; DESCRIPTION.
1; Cells; 4uL; 800 doxycycline treated cells / well in doxycycline-free media, 1536-well black, clear-bottom low base Aurora microplates.
2; Compounds; 23 nL; Kalypsis pin tool (Wako) equipped with 1536-well pin heads, 5-azacytidine positive control.
3; Incubation; 24 hr; 37C, 5% CO2; 95% relative humidity.
4; Aspiration; 1x; BioTek EL406 washer dispenser (Agilent).
5; Fixing; 3.5% paraformaldehyde, BioTek EL406 washer dispenser (Agilent).
6; Washing; 1x PBS; BioTek EL406 washer dispenser (Agilent).
7; Nuclei staining; 1:1000 dilution of Hoechst 33342 (Thermofisher), BioTek EL406 washer dispenser (Agilent).
8; Incubation; 20 min; in the dark at room temperature.
9; Washing; 2x, 1x PBS (ThermoFisher), BioTek EL406 washer dispenser (Agilent).
10; Reagent; 10 uL; 1x PBS per well, sealed with clear adhesive tape.
11; Detection; Fluorescence, Acumen eX3 laser scanning cytometer (STP Labtech), GFP filters […].
NOTES (numbers refer to sequence numbers above).
1. NCI-H358 cells expressing eGFP-tagged delta133p53alpha were grown in T75 culture flasks and treated with doxycycline for 24h, at 10 ng/ml for eGFP-D133p53a cells (N-terminal cell) and 100 ng/ml for D133p53a-eGFP cells (C-terminal cells). Cells were trypsinized, counted using a Counted 3 Automated Cell Counter (Thermo Fisher), and diluted to a concentration of 200,000 cells/ml. A Multidrop Combi Reagent Dispenser (ThermoFisher) was used to dispense 800 cells/well in […] of doxycycline-free media, into 1536-well black/clear bottom low base plates (AuroraMicroplates).
2. After plating cells, 23 nl of compound library, DMSO vehicle control or positive control (5-azacytidine) were transferred by Pin Tool (Wako). The plate map layout was the same for each plate: (column 1) non-doxycycline treated cells + DMSO vehicle control; (column 2) doxycycline treated cells + DMSO vehicle control baseline; (column 3) doxycycline treated cells + positive control 57.5 uM final concentration 5-azacytidine; (column 4) doxycycline treated cells + serial dilution of 5-azacytidine, 16-point 1:2 titration spanning 1.8 nM to […] final concentration; (columns 5-48) doxycycline treated cells + titration of library compounds.
3. Cells were incubated at 37 °C, 5 % CO2, 95% RH with breathable metal lid for 24h.
4-10. […]

Chain of Cellular tumor antigen p53 (Homo sapiens) (P04637 whole entry, looked up): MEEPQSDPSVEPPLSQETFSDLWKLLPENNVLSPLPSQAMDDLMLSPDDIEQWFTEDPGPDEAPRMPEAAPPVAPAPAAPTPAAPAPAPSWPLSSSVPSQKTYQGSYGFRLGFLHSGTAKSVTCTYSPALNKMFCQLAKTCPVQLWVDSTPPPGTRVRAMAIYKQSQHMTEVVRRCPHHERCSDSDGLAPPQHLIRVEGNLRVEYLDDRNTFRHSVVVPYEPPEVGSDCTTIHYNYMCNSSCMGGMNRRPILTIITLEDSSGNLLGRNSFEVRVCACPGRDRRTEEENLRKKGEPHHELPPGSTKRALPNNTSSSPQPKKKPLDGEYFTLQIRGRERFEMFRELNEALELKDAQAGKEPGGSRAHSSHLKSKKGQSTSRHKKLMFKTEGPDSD

Activation (upregulation), inactive:
Nc1nc(Cl)nc2c1ncn2[C@@H]1O[C@H](COP(=O)(O)OP(=O)(O)OP(=O)(O)O)[C@@H](O)[C@H]1O -17.8%, N=S(=O)(O)Cc1noc2ccccc12 -6.26%, CCN1CCCC1CNC(=O)c1cc(S(=O)(=O)CC)c(N)cc1OC (stereo not given) 27.8%, O[Si](CCCN1CCCCC1)(c1ccc(F)cc1)C1CCCCC1 (stereo not given) 14.9%, N#Cc1cc([N+](=O)[O-])c2sc(C(N)=O)[n+]([O-])c2c1 3.58%, CCN1CCCC1CNC(=O)c1cc(S(N)(=O)=O)ccc1OC (stereo not given) 7.93%, Brc1c(Br)c(Br)c2n[nH]nc2c1Br 0.507%, Cn1cnc2c(NCc3ccccc3)nc(NCCO)nc21 3.46%, CN(C)c1nc(N)c(C(=O)N=C(N)N)nc1Cl 4.57%, Cc1cccc(-c2[nH]ncc2-c2ccc3ncccc3n2)n1 7.74%, C#C[C@]1(O)CC[C@H]2[C@@H]3CCC4=Cc5oncc5CC4(C)[C@H]3CCC21C (stereo not given in full) 8.44%, O=C(O)c1cc2cc(F)ccc2[nH]1 3.59%, CN(C)CCCC1(c2ccc(F)cc2)OCc2cc(C#N)ccc21 (stereo not given) 0.697%, C=CCNc1ncnc2ccc(Br)cc12 -0.729%, COc1cc2c(cc1OC)-c1cc(=Nc3c(C)cc(C)cc3C)n(C)c(=O)n1CC2 -16.1%, COC(=O)Nc1nc2ccc(C(=O)c3cccs3)cc2[nH]1 43.6%, Nc1nc2ccc(Cl)cc2c2nc(-c3ccco3)nn12 29.5%, CC1CN(S(=O)(=O)c2cccc3cnccc23)CCN1 (stereo not given) 0.467%, CSc1ccccc1N1CCN(CCCCCC(=O)NC2CCCc3ccccc32)CC1 (stereo not given) 21.1%, CC(C)(CO)Cc1cc(C(C)(C)C)c(O)c(C(C)(C)C)c1 3%, O=Nc1c(-c2c(O)[nH]c3cc(Br)ccc23)[nH]c2ccccc12 4.1%, CNC(=O)[C@H]1O[C@@H](n2cnc3c(NCc4cccc(I)c4)ncnc32)[C@H](O)[C@@H]1O -35.1%, O=C(c1cc(O)c(O)c([N+](=O)[O-])c1)c1ccccc1F 3.4%, NS(=O)(=O)c1ccc(-n2nc(C(F)(F)F)cc2-c2ccc(Cl)cc2)cc1 9.14%, O=C1NC(=O)c2c1c(-c1ccccc1)cc1[nH]c3ccc(O)cc3c21 9.9%

Potency, active:
O=[N+]([O-])c1ccc2c(c1)S(=O)(=O)C=C2 8.63 µM, Cc1ccc(S(=O)(=O)/C=C/C#N)cc1 21.7 µM, CN(C)S(=O)(=O)c1ccc2c(c1)/C(=C/c1cc3c([nH]1)CCCC3)C(=O)N2 0.769 µM, Cc1ccc(S(=O)(=O)N[C@@H](Cc2ccccc2)C(=O)CCl)cc1 15.3 µM, Cc1cc(O)c2c(c1)C(=O)c1cc(O)cc(O)c1C2=O 21.7 µM, NC[C@@H]1O[C@H](C23CC4CC(CC(C4)C2)C3)Cc2c1ccc(O)c2O 19.3 µM, CC1c2cccc(O)c2C(O)=C2C(=O)C3(O)C(O)=C(C(N)=O)C(=O)C(N(C)C)C3C(O)C21 (stereo not given) 0.0061 µM, COc1ccc(/C=C2\COc3ccc(C)cc3C2=O)cc1O 43.2 µM, C[n+]1cc2c3c(ccc2c2ccc4cc5c(cc4c21)OCO5)OCO3 0.968 µM, Cn1cc(C2=C(c3ccc(Cl)cc3Cl)C(=O)NC2=O)c2ccccc21 0.968 µM, CC[C@@]1(O)C(=O)OCc2c1cc1n(c2=O)Cc2cc3c(CN(C)C)c(O)ccc3nc2-1 4.85 µM, O=C1NCc2c1c1c3ccccc3[nH]c1c1[nH]c3ccccc3c21 27.3 µM, Cc1cc(C)c(/C=C2\C(=O)Nc3ccccc32)[nH]1 7.69 µM, O=C1C(SCCO)=C(SCCO)C(=O)c2ccccc21 9.68 µM

Potency, inactive:
CC(C)(C)[C@]1(O)CCN2C[C@H]3c4ccccc4CCc4cccc(c43)[C@@H]2C1

From PubChem BioAssay AID2060323 (National Center for Advancing Translational Sciences (NCATS), 2025)
